A number with no mark means an inactive call. Calls follow the shape of the dose curve; as a rule, active = well fitted curve in the direction sought with a large enough effect; inactive = no such curve, though single readings can be large or run the other way.
molecular target: Alpha-galactosidase A (Homo sapiens) (UniProt P06280); assay: Counterscreen for Glucocerebrosidase Inhibitors: qHTS Assay for Human alpha-Galactosidase at pH 4.5 (AID 992); settings: purified enzyme, fluorogenic substrate; series mostly up to 76.9 µM; activity change, negative = inhibition: at the top concentration; also: 0% is about no effect
Excerpt: NIH Chemical Genomics Center [NCGC]
NIH Molecular Libraries Screening Centers Network [MLSCN]
PI Name: Zheng, Wei [NIH]
Alpha-galactosidase is a homodimeric glycoprotein that hydrolyzes the terminal alpha-galactosyl moieties from glycolipids and glycoproteins. Deficiency of this enzyme results in Fabry Disease with progressive accumulation of globotriaosylceramide and other glycosphingolipids in vascular endothelial cells that causes renal failure, myocardial infarction and stroke, and premature death in patients. It has reported that the improper folding and trafficking of alpha-galactosidase resulted from the genetic mutations may account for a significant numbers of Fabry patients. […] We optimized this alpha-galactosidase assay in 1536-well plate format for identifying the novel small molecule inhibitors with the structures other than the sugar analogs in order to develop the new pharmacological chaperones.
NCGC Assay Protocol Summary:
This is a fluorogenic enzyme assay with 4-Methylumbelliferyl alpha-D-galactopyranoside as the substrate and human […] as the enzyme preparation. Upon the hydrolysis of this fluorogenic substrate, the resulting product, […]. 4-Methyllumbelliferone, can be excited at 365 nm and emits at 440 nm which can be detected by a standard fluorescence plate reader. Data were normalized to the controls for basal activity (without enzyme) and 100% activity (with enzyme). In the AC50 values were determined from concentration-response data modeled with the standard Hill equation.
Assay buffer: 50 mM citric acid, 0.005% Tween-20, pH 4.5. (pH 4.5 is an optimal condition for this enzyme assay)
1536-well assay protocol for the human alpha-galactosidase:
(1) Add 2 ul/well of enzyme (2 nM final)
(2) Add 23 nL compounds in DMSO solution. The final titration was 0.7 nM to 77 uM.
(3) Add 1 ul of substrate (80 uM final)
(4) Incubate at room temperature for 20 min.
(5) Add 2 ul stop solution (1M NaOH and 1M Glycine mixture, pH 10)
(6) Detect the assay plate in a ViewLux plate reader (PerkinElmer) with Ex=365 nm and Em=440nm.
Keywords: Alpha-galactosidase, Fabry Disease, pharmacological chaperone, chaperone therapy, high throughput screening, alpha-galactosidase inhibitor, MLSMR, MLSCN, NIH Roadmap, qHTS and NCGC

Chain of Alpha-galactosidase A (Homo sapiens) (P06280 whole entry, looked up): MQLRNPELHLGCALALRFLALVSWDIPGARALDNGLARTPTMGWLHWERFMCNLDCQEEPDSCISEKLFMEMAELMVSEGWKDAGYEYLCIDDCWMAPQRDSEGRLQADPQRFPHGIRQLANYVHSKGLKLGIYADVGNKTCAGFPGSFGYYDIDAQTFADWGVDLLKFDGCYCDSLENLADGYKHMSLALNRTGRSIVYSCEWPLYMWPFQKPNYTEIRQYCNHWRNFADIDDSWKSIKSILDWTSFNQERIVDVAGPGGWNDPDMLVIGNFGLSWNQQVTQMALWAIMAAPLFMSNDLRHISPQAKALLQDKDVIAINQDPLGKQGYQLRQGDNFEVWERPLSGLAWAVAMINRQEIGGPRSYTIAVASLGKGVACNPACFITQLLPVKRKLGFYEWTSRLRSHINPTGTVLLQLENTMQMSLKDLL

SMILES	activity change, negative = inhibition [%]
Nc1ccc2c3c(cccc13)C(=O)NC2=O	-3.42
CC[C@@H]1Cc2cc(O)ccc2C2=C1c1ccc(O)cc1C[C@H]2CC	80.4
CCCCCCCCCCCCCCC[C@H](O)[C@H](N)CO	-2.95
NC1(C(=O)O)CCCCC1	-0.131
CCCC(=O)NCCc1c2n(c3ccc(OC)cc13)CCCc1ccccc1-2	-4.28
Clc1nccc2c1ccc1ccccc12	-2.22
O=C(O)c1cccnc1C(=O)O	-3.59
O=C(N[C@@H](Cc1ccccc1)C(=O)CCl)OCc1ccccc1	0.467
NC(=Nc1ccccc1)NC(=O)c1nc(Cl)c(N)nc1N	-2.55
N[C@H](C(=O)O)[C@H](O)C(=O)O	1.93
C[N+](C)(C)CC=O	-1.41
CCN(c1nc(N)c(C(=O)N=C(N)N)nc1Cl)C(C)C	1.49
O=S(=O)(c1cccc2c(Cl)cccc12)N1CCCNCC1	2.47
COc1ccc(CCN(C)CCc2ccc(OC)c(OC)c2)cc1OC	-4.11
CCCCCCCCCCCCCCSCC(=O)O	-2.82
Nn1nnc2ccccc21	0.469
[Li+]	-1.31
COc1cc(CC(=O)O)ccc1O	-1.76
NCCCNCCCCNCCCN	6.53
Nc1ccc(-c2nc3ccc(-c4nc5ccc(N)cc5[nH]4)cc3[nH]2)cc1	-1.32

SMILES	activity change, negative = inhibition [%]
O=C1NC(=O)c2cc(Nc3ccccc3)c(Nc3ccccc3)cc21	1.25
O=C(O)c1ccccc1Nc1ccccc1	-2.16
CNc1cc(NS(=O)(=O)c2ccc(N)cc2)nc(NC)n1	2.79
O=[N+]([O-])c1cccc2cn[nH]c12	-2.75
N[C@H](C(=O)O)c1cc(O)cc(O)c1	2.34
COc1cc(CNC(=O)CCCCCCC(C)C)ccc1O	-1.04
NOCC(=O)O	-4.01
O=c1onc2n1-c1cc(Br)ccc1OC2	-1.44
CC(=O)NCCc1c[nH]c2ccc(O)cc12	2.49
CCCCCCCCCCC/C=C\C(C)(C)/C=C\CCCC(=O)O	-4.74
COc1ccccc1N1CCN(CCCCNC(=O)c2ccc3ccccc3c2)CC1	-5.76
c1ccc(CN2CCC3(CCCc4ccccc43)CC2)cc1	-4.44
NCCCCN	-2.25
C[C@H](O)C(=O)C1=Nc2c(nc(N)[nH]c2=O)NC1	11.7
CCC(=O)N1CCN(C(=O)c2ccccc2)CC1	-1.29
Cc1ccc2c(c1)C(N1CCN(C)CC1)=Nc1cccnc1N2	-1.61
c1ccc2nc(C3=NCCN3)ccc2c1	1.39
c1ccc2c(c1)CC(N1CCN(c3cccc4c3OCCO4)CC1)C2	-4.06
O=C(O)Cc1c[nH]c2ccc(O)cc12	0.722
CCCCCCCC/C=C\CCCCCCCC(=O)NCCc1ccc(O)c(O)c1	-15.5

— PubChem BioAssay (NCATS)
